One may read the AC50 as the midpoint of the concentration-response curve, whichever way the signal moves.

Experimental findings from PubChem BioAssay (EPA / NIEHS) are described below.

Molecules are shown by their SMILES. Some structures have more than one record in an assay (separate samples or runs), and their calls can disagree. Calls of active or inactive are those of the source. How the source made its calls: active means hit-call score of the fitted dose curve at least 0.9, where 1 is the maximum; inactive means score below 0.9.

Sequence of Signal transducer and activator of transcription 3 (Homo sapiens) (P40763 whole entry, looked up): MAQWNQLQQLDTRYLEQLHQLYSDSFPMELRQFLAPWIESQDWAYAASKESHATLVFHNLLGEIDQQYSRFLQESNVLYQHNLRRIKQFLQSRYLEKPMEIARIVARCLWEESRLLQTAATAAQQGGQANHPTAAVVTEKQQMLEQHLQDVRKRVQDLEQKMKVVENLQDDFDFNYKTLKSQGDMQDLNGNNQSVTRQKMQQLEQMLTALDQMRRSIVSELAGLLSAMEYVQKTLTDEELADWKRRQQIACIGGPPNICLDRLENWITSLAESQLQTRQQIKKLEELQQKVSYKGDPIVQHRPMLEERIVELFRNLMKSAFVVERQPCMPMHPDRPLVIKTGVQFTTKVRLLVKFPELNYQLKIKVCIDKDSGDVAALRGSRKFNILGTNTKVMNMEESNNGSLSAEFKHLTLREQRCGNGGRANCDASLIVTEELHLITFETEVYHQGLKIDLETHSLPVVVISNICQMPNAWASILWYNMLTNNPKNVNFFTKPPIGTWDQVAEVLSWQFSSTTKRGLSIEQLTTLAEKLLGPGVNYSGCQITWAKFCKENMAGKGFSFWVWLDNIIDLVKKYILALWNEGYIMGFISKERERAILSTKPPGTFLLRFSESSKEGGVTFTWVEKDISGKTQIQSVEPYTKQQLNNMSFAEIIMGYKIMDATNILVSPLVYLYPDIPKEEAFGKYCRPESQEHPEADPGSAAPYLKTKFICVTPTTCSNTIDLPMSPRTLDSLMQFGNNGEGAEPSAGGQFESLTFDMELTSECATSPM

This test concerns the target Signal transducer and activator of transcription 3 (Homo sapiens) (UniProt P40763). Briefly: ATG_STAT3_CIS: Attagene CIS-FACTORIAL HepG2 Assay for human Signal Transducer and Activator of Transcription 3 (STAT3) (AID 2282963). The note with it: HepG2, Attagene cis-factorial STAT3 reporter transcription; actives raise or lower the signal. As for the experimental part: ATG_CIS is a cell-based, multiplexed-readout assay that uses HepG2, a human liver cell line, with measurements taken at 24 hours after chemical dosing in a 24-well plate.ATG_STAT3_CIS is one of 52 assay component(s) measured or calculated from the ATG_CIS assay. It is designed to make measurements of mRNA induction, a form of inducible reporter, as detected with fluorescence intensity signals by Reverse transcription polymerase chain reaction (RT-PCR) and Capillary electrophoresis technology.Data from the assay component ATG_STAT3_CIS was analyzed into 1 assay endpoint. This assay endpoint, ATG_STAT3_CIS, was analyzed with bidirectional fitting relative to DMSO as the negative control and baseline of activity. Using a type of inducible reporter, measures of mRNA for gain or loss-of-signal activity can be used to understand the reporter gene at the transcription factor-level as they relate to the gene STAT3. Furthermore, this assay endpoint can be referred to as a primary readout, because this assay has produced multiple assay endpoints where this one serves a reporter gene function. To generalize the intended target to other relatable targets, this assay endpoint is annotated to the dna binding intended target family, where the subfamily is stat protein.
Human liver HepG2 cells are transiently transfected with multiple reporter transcription units (MRTUs) in 6-well plates using FuGene 6 reagent (Roche; 3 ml FuGene/1 mg DNA). The MRTU constructs are regulated by a cis-regulating element (promoter). […] A major difference between the CIS and TRANS system is that in CIS activities of endogenous TFs are measured, whereas the TRANS assay evaluates changes in activities of exogenous, chimeric NR-Gal4 proteins. […] At the end of 24 hour incubation, total RNA was isolated using TriZol reagent (Invitrogen). The isolated RNA is then reverse-transcribed using oligo(dT) primer and Mo-MLV reverse transcriptase (Invitrogen) with DNAse I (Ambion) treatment for 30 min. The one-tenth of the produced cDNA was amplified by PCR using Taq DNA polymerase (Invitrogen) and two reporter sequence-specific primers. The PCR products were fluorescently labeled by primer extension with 6-arboxyfluorescein (6-FAM) 5'-labeled reporter sequence-specific primer (2 min at 95 C, 20 s at 68 C and 10 min at 72 C) and these products were digested with 5U of HpaI (New England Biolabs) for 2h at 37 C. The fragments were purified using Qiaquick PCR columns (Qiagen), analyzed on an ABI 3130xL genetic analyzer (Applied Biosystems) with peak positions identified by using a set of X-rhodamine (ROX)-labeled MapMarker1000 molecular weight standards (BioVentures). The raw capillary electrophoresis data was processed using Attagraph software (Attagene).
In the case of `CC(C)(c1ccc(O)cc1)c1ccc(O)cc1`, the AC50 is 33.4 µM (active) and the compound was classed as inactive.

In the case of `C=CCOC(Cn1ccnc1)c1ccc(Cl)cc1Cl` (stereo not given), the result was inactive.

Regarding `CC(=O)[C@H]1CC[C@H]2[C@@H]3CCC4=CC(=O)CC[C@]4(C)[C@H]3CC[C@]12C`, the call was inactive and the AC50 is 180 µM (active).

Turning to `COC(=O)c1ccc(CNS(C)(=O)=O)cc1S(=O)(=O)NC(=O)Nc1nc(OC)cc(OC)n1`, the outcome was inactive.

In the case of `S=C([S-])NCCNC(=S)[S-].[Mn+2]`, the outcome was inactive.

Regarding `COC(=O)c1ccc(I)cc1S(=O)(=O)NC(=O)Nc1nc(C)nc(OC)n1`, the compound was classed as inactive.

`COC(=O)c1cccc(C)c1S(=O)(=O)NC(=O)Nc1nc(OCC(F)(F)F)nc(N(C)C)n1`: the result was inactive.

As for `CCOC(=O)c1ccc(O)cc1`, the call was inactive.

For the compound `c1ccc2[nH]c(-c3cscn3)nc2c1`, the compound was called inactive.

Turning to `CCCCC(CC)CN1C(=O)C2C3C=CC(C3)C2C1=O` (stereo not given), the call was inactive.

Take `N[C@@H](Cc1cc(I)c(Oc2ccc(O)c(I)c2)c(I)c1)C(=O)O`: the result was inactive.

In the case of `CCSC(=O)N(CC(C)C)CC(C)C`, the call was inactive.

On to `CC(C)CCCCCCc1ccc(O)cc1`, for which the compound was classed as inactive.

As for `CCCCCCC(C)OC(=O)COc1nc(F)c(Cl)c(N)c1Cl` (stereo not given), the result was inactive.

Consider `CCN(CC)C(=O)c1cccc(C)c1`, for which the compound was classed as inactive.

With `COc1nc(C)nc(NC(=O)NS(=O)(=O)c2ccccc2OCCCl)n1`, the call was inactive.

For `CCCN(CCC)C(=O)SCC`, the result was inactive.

Consider `CCOC(=O)C(C)Oc1ccc(Oc2cnc3cc(Cl)ccc3n2)cc1` (stereo not given), for which the call was inactive.

`CCCCOC(=O)[C@@H](C)Oc1ccc(Oc2ccc(C(F)(F)F)cn2)cc1`: the compound was called inactive.

For `O=C(Nc1ccc([N+](=O)[O-])cc1Cl)c1cc(Cl)ccc1O`, the call was inactive.

`CC(=O)S[C@@H]1CC2=CC(=O)CC[C@]2(C)[C@H]2CC[C@@]3(C)[C@@H](CC[C@@]34CCC(=O)O4)[C@H]12`: the compound was called inactive and the AC50 was 178 µM (active).

Turning to `CCC(O)=C1C(=O)CC(C(=O)O)CC1=O` (stereo not given), the outcome was inactive.

Turning to `CCCOC(=O)c1ccc(C(=O)OCCC)nc1`, the result was inactive.

Regarding `CCOC(=O)NCCOc1ccc(Oc2ccccc2)cc1`, the result was inactive.

As for `O=C(O)C1(C(=O)Nc2ccc(Cl)cc2Cl)CC1`, the call was inactive.

Consider `CCCCOC(=O)C(C)Oc1ccc(Oc2ccc(C(F)(F)F)cn2)cc1` (stereo not given), for which the result was inactive.

`O=C(c1ccccc1)C1CCCCC1`: the result was inactive.

Take `CCNc1nc(N)nc(Cl)n1`: the compound was called inactive.

Regarding `CCCN(CCC)c1c([N+](=O)[O-])cc(C(F)(F)F)c(N)c1[N+](=O)[O-]`, the compound was called inactive.

For `C[C@]12CC[C@@H]3c4ccc(O)cc4C[C@@H](CCCCCCCCCS(=O)CCCC(F)(F)C(F)(F)F)[C@H]3[C@@H]1CC[C@@H]2O` (stereo not given in full), the call was inactive.

`CSC(=O)c1cccc2nnsc12`: the compound was classed as inactive.

For `CC(C)(C)[C@@H](O)[C@@H](Cc1ccc(Cl)cc1)n1cncn1`, the compound was classed as inactive.

Regarding `Oc1ccc(C(c2ccc(O)cc2)C(Cl)(Cl)Cl)cc1`, the compound was classed as inactive.

On to `O=C(O)c1ccccc1`, for which the compound was called inactive.

For the compound `CC1(C)C(C=C(Cl)Cl)C1C(=O)OCc1cccc(Oc2ccccc2)c1` (stereo not given), the outcome was inactive.

For the compound `S=C(S)NCCNC(=S)S.[Mn+2].[S-]C([S-])=NCCN=C([S-])[S-].[Zn+2]`, the compound was called inactive.

For the compound `COc1c(Cl)ccc(Cl)c1C(=O)O`, the compound was called inactive.
